Screening data: PubChem BioAssay, National Center for Advancing Translational Sciences (NCATS)
A selection: hits, their analogues and other compounds. The true share with any hit is near 19%.
TDP1 cell CPT: qHTS for Inhibitors of human tyrosyl-DNA phosphodiesterase 1 (TDP1): qHTS in cells in presence of CPT; Potency, µM (titrated, usually from 46.2 µM), for the others: at the top dose activity change, negative = growth inhibition, actives largely listed as inhibitors; actives 12% (n = 420,000); chicken DT40 Tdp1-/-;hTDP1 cells + 20 nM CPT, ATP luminescence, 48 h; further: potency means the concentration at half of the fitted maximal effect; nearly all actives have a fitted effect of over 55% in size
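Chicken DT40 Tdp1-/- cells complemented with human TDP1, 400 cells/well, exposed to compounds plus 20 nM camptothecin for at least 48 h at 37 C; viability read as ATP content by CellTiter-Glo luminescence.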
Giardia killer: Small Molecules that selectively kill Giardia lamblia: qHTS; Giardia lamblia trophozoite viability; activity change, % at 7.66 µM, hits read low; actives 0.15% (n = 340,000); AID 540267, 2011; in the data active means activity change below about -80%; inconclusive means between about -30% and that limit;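 further: parasites exposed to compound for two days anaerobically before the ATP read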
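Anaerobic 48 hrs incubation at 37 deg C of 100 trophozoites/well with test compounds; ATPLite 1-Step luminescence, 15-30 min RT, reports cellular ATP as viability.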
TDP1 inh: qHTS Assay for Inhibitors of Tyrosyl-DNA Phosphodiesterase (TDP1) | Potency, µM (highest dose often 130 µM), for the others: at the highest dose activity change, negative = inhibition, usual class: inhibitors | recombinant TDP1, AlphaScreen DNA substrate cleavage | actives 0.28% (n = 350,000) | Tyrosyl-DNA phosphodiesterase 1 (Homo sapiens), Q9NUW8; further: potency means the concentration at half of the fitted maximal effect; nearly all actives have a fitted effect of over 40% in size
Target sequence (Q9NUW8 whole entry, looked up): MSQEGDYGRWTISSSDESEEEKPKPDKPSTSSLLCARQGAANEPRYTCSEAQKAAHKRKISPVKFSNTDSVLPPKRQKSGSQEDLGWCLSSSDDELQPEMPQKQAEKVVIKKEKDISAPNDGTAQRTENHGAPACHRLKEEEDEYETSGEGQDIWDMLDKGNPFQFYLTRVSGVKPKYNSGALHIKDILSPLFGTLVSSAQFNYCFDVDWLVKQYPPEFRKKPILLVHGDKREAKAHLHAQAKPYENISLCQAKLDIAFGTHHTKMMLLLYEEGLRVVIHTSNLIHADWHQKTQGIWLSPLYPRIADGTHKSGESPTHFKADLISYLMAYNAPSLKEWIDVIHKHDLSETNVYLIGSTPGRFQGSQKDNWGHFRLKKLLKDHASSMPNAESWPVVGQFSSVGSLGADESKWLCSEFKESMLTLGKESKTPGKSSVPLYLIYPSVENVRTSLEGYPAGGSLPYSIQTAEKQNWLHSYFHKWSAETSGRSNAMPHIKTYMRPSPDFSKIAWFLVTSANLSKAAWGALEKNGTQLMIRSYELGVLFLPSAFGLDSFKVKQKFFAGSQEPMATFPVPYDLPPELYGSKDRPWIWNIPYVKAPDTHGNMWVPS
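E. coli-derived human Tdp1, 1 nM final. Cpd preinc 15 min RT; substrate 15 nM final, 5 min RT; AS bead mix 10 ug/ml final, 10 min RT. Signal loss = tyrosine-FITC cleavage. No-enzyme wells = max signal.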
IL1B secr inh: qHTS for Inhibitors of Inflammasome Signaling: IL-1-beta AlphaLISA Primary Screen; THP-1 LPS/ATP IL-1B secretion, AlphaLISA, 16 h; active compounds read low; activity change, % at 57.5 µM; actives 4.7% (n = 360,000); AID 743279, 2014; in the data active means activity change below about -50%; inconclusive means mostly about -30% to -49%
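Secreted IL-1B measured by AlphaLISA bead assay after 16 h compound exposure of THP-1 cells; compounds (final up to 57.5 uM) added 1 h before LPS (250 ng/mL) and ATP (1.25 mM) stimulation; lower signal means less secretion.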
ELG1 repair inh: qHTS screen for small molecules that inhibit ELG1-dependent DNA repair in human embryonic kidney (HEK293T) cells expressing luciferase-tagged ELG1; Potency, µM (series often up to 46.1 µM), for inactives: at the highest dose activity change, negative = inhibition, usual class: inhibitors; actives 2.3% (n = 330,000); HEK293T ELG1-luciferase reporter, luminescence, 16 h; DNA damage induced by 5-fluorouridine; further: potency means the concentration at half of the fitted maximal effect; nearly all actives have a fitted effect of over 55% in size
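Cells (2,000 per well) received 5-fluorouridine plus test compound or DMSO and were incubated 16 hr at 37 °C, 5% CO2. Luciferase activity was read by luminescence 30 min after ONE-Glo addition; signal suppression marked inhibition of damage-induced ELG1 function.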
TDP1 cell noCPT: qHTS for Inhibitors of human tyrosyl-DNA phosphodiesterase 1 (TDP1): qHTS in cells in absence of CPT; DT40 Tdp1-/- hTDP1 cells, no CPT, ATP luminescence, 48 h; Potency, µM (highest dose often 46.2 µM), for the others: at the top dose activity change, negative = growth inhibition, actives largely listed as inhibitors; actives 15% (n = 420,000); further: potency means the concentration at half of the fitted maximal effect; nearly all actives have a fitted effect of over 55% in size
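Stably hTDP1-transfected Tdp1-null chicken DT40 cells were treated with library compounds minus camptothecin and grown for at least 48 hr at 37 °C, after which cellular ATP was quantified by luminescence.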
An asterisk follows results filed as active; [ ] = remark or other dose. Unless noted, the call rests on the fitted dose curve; in most records, active means well fitted curve in the direction sought with a large enough effect; inconclusive means small, poorly fitted or top-dose-only effect, or another doubt; inactive means no such curve, though single readings can be large; an effect the other way counts as inactive or inconclusive. On the % scale 0 is the no-effect control and ±100 the full control effect.

Screening COC(=O)c1cn(C(=O)c2ccc(C)cc2)c2ccccc12 returned TDP1 cell CPT 18µM*, Giardia killer -1, TDP1 inh -5%, IL1B secr inh -1, ELG1 repair inh 10% and TDP1 cell noCPT 16µM*.
`CC(OC(=O)c1ccc2ccccc2c1)C(=O)N(C)Cc1ccccc1` (stereo not given) gave TDP1 cell CPT inconclusive, Giardia killer -16, TDP1 inh -6%, IL1B secr inh 2, ELG1 repair inh -20% and TDP1 cell noCPT 21µM*.
CCN(CC)CCN(C(=O)c1ccco1)c1nc2cc(C)cc(C)c2s1 was read as TDP1 cell CPT inconclusive, TDP1 inh 7% and TDP1 cell noCPT 23µM*.
Screening Cc1c(O)ccc2c(CC(=O)N[C@@H](Cc3c[nH]c4ccccc34)C(=O)O)cc(=O)oc12 returned TDP1 cell CPT 2%, Giardia killer -9, IL1B secr inh 39, ELG1 repair inh 6% and TDP1 cell noCPT 3%.
`CCC(=O)N1CCc2cc(CNC(=O)c3cccc(N(C)C)c3)ccc21` gave TDP1 cell CPT -7%, TDP1 inh 5% and TDP1 cell noCPT -26%.
COc1ccccc1CN1CC2(CCN(C(=O)c3cccc(F)c3)CC2)C1 was read as TDP1 cell CPT 6% and TDP1 cell noCPT -8%.
`CCN1C(=O)[C@H]2[C@H]3[C@H](O)[C@H](O)C/C(=N/OC[C@@H]4O[C@H](c5ccccc5)C=C[C@@H]4Oc4ccc(OC)cc4)[C@@H]3CC[C@@H]2C1=O` gave TDP1 inh 11%[21 µM].
For COc1ccc(OC)c(NC(=O)COC(=O)c2cc3c(s2)CCC3)c1 the results were TDP1 cell CPT -29%, Giardia killer 1, TDP1 inh 2.8µM*, IL1B secr inh 61, ELG1 repair inh 23% and TDP1 cell noCPT 3%.
Screening CCCn1nc(C(=O)NC2CCCc3ccccc32)c2ccccc2c1=O (stereo not given) returned TDP1 cell CPT -21%, Giardia killer -4, TDP1 inh -5%, IL1B secr inh inconclusive, ELG1 repair inh 16µM* and TDP1 cell noCPT inconclusive.
For O=C(CCc1ccccc1)NNC(=O)CCc1ccccc1 the results were TDP1 cell CPT -1%, Giardia killer -3, TDP1 inh 4%, IL1B secr inh 3, ELG1 repair inh 3% and TDP1 cell noCPT -5%.
For Nc1cccc2c1C(=O)N(C(=O)/C=C/c1cccc(Br)c1)C2=O the results were TDP1 cell CPT 10µM*, Giardia killer 36, TDP1 inh 6%, IL1B secr inh -75*, ELG1 repair inh 0% and TDP1 cell noCPT 23µM*.
Screening O=C1C=C(c2ccc(OC(F)(F)F)cc2)C[C@@H](c2ccc(F)cc2)C1 returned TDP1 cell CPT inconclusive, Giardia killer 20, TDP1 inh -6%, IL1B secr inh -30, ELG1 repair inh 2% and TDP1 cell noCPT inconclusive.
Screening CC(C)Sc1nc2ccccc2n2cnnc12 returned TDP1 cell CPT 3%, Giardia killer 7, TDP1 inh 2%, IL1B secr inh 17, ELG1 repair inh 3% and TDP1 cell noCPT inconclusive.
